From article PMC5540273 (PLoS ONE, 2017) come the findings set out here.

Structures are written as SMILES.
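Also: KINOMEscan kinase panel screen.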

One assay relates to PAK4. The note with it: concentration: 1 μM,replicates: in singlicate; n = 1.
Regarding `CCn1c(-c2nonc2N)nc2c(C#CC(C)(C)O)nc(OCCN)cc21.Cl.Cl` [GSK902056], the “%Inh” value is listed as 68%.
Same read-out and setting: for `COc1ccc(C[C@@H](CN)NC(=O)c2cc(Br)c(-c3ccnc4[nH]ccc34)s2)cc1.Cl.Cl` [GSK1389063] the value was 89%; for `Cc1ccc2c(-c3ccncc3)c(-c3ccc(F)cc3)nn2c1.Cl` [GW461484], 0%; for `Cl.Cl.NC[C@H](Cc1ccc(C(F)(F)F)cc1)NC(=O)c1cc(Br)c(-c2ccnc3[nH]ccc23)s1` [GSK1487252], 0%.
The same measure, in the same setting: for `O=C(NCCCN1CCOC1=O)c1cnc(NCc2cc(Cl)ccc2Cl)nc1NC1CCCC1` the value was 18%; for `C=CC(=O)Nc1cc2c(Nc3ccc(F)c(Cl)c3)ncnc2cc1OCCCN1CCOCC1` [GW781483], 15%.
On the same count and under the same terms, for `NC(=O)c1cc(-c2ccccc2)cc2c(C3CCNCC3)c[nH]c12` [GSK301362] the value was 0%; for `C[C@@H]1CCN(C(=O)CC#N)C[C@@H]1N(C)c1ncnc2[nH]ccc12`, 0%; for `Cc1occc1-c1nc(N)c(OC[C@@H](N)Cc2c[nH]c3ccccc23)cc1-c1cc2c(C)n[nH]c2cn1` [GSK1660450], 0%.
Turning to `C[C@H]1Oc2cc(cnc2N)-c2c(nn(C)c2C#N)CN(C)C(=O)c2ccc(F)cc21`, the “%Inh” value was 14%.
Still for that read-out and setting: for `CN(C)CC(O)COc1ccc(Nc2nccc(-c3cnn4nc(N5CCOCC5)ccc34)n2)cc1` (stereo not drawn) [GW767488] the value was 25%; for `CCN(CC)CCCCNc1ncc2cc(-c3c(Cl)cccc3Cl)c(NC(=O)NC(C)(C)C)nc2n1`, 0%; for `Cl.Cl.NC[C@H](CC1CCCCC1)NC(=O)c1cc(Br)c(-c2ccnc3[nH]ccc23)s1` [GSK1581427], 12%.
Still for that read-out and setting: for `CN(C)CCOc1ccc(-c2cc(-c3c[nH]nc3-c3ccccn3)ccn2)cc1` [GW835314] the value was 0%; for `CNC(=O)c1ccccc1Sc1ccc2c(/C=C/c3ccccn3)n[nH]c2c1`, 2%; for `O=C(NCCNc1ccnc(NCc2ccc(F)cc2)n1)c1cc2ccccc2s1` [GSK1379944], 0%.
Same read-out and setting: for `Cc1cc2cn[nH]c2cc1-c1cccc2c(N)c(C(N)=O)nnc12` the value was 16%.
`CC(C)N1C(=O)Cc2cc(Nc3ncc(C(F)(F)F)c(NCc4cccc(S(C)(=O)=O)c4)n3)ccc21`: the “%Inh” value was 7%.
Regarding `Cl.Oc1cc(-c2nc(-c3ccccc3)[nH]c2-c2ccncc2)ccc1Cl` [SB-386023], the “%Inh” value is listed as 0%.
On the same count and under the same terms, for `CC(C)Nc1cc(-c2ccc3c(N)n[nH]c3c2)nc(N)n1` [GSK2221681] the value was 0%; for `Cc1ccc(-n2nc(C(C)(C)C)cc2NC(=O)Nc2ccc(OCCN3CCOCC3)c3ccccc23)cc1` [GW839464], 10%; for `C[C@@H](Oc1cc(-c2cnn(C3CCNCC3)c2)cnc1N)c1c(Cl)ccc(F)c1Cl`, 12%.
In the case of `Cc1n[nH]c2ccc(-c3cc(OC[C@@H](N)Cc4ccccc4)cnc3-c3ccoc3)cc12.O=C(O)C(F)(F)F.O=C(O)C(F)(F)F` [GSK507358], the “%Inh” value came out at 0%.
Same read-out and setting: for `CCN(CC)CCOc1ccc(Nc2ncc3cc(-c4c(Cl)cccc4Cl)c(=O)n(C)c3n2)cc1` [SB-601273] the value was 53%; for `Cl.Cl.Nc1nc(-c2ccc3c(N)n[nH]c3c2)cc(N2CCCC(NC(=O)c3ccccc3)C2)n1` (stereo not drawn) [GSK2286775], 0%.
For the molecule `Cc1cc(C(=O)Nc2ccc(Oc3ccc4nc(NC(=O)C5CC5)cn4n3)cc2)nn1-c1ccccc1`, the “%Inh” value is reported as 0%.
For `Nc1nc(Nc2ccccc2)cc(-c2ccc3c(N)n[nH]c3c2)n1` [GSK2225749], the “%Inh” value stood at 0%.

The test system of the next assay is PAK6. As to conditions: concentration: 1 μM,replicates: in singlicate; n = 1.
Consider `CCn1c(-c2nonc2N)nc2c(C#CC(C)(C)O)nc(OCCN)cc21.Cl.Cl` [GSK902056], for which the “%Inh” value is 45%.
Same read-out and setting: for `COc1ccc(C[C@@H](CN)NC(=O)c2cc(Br)c(-c3ccnc4[nH]ccc34)s2)cc1.Cl.Cl` [GSK1389063] the value was 89%; for `Cc1ccc2c(-c3ccncc3)c(-c3ccc(F)cc3)nn2c1.Cl` [GW461484], 7%.
The same measure, in the same setting: for `Cl.Cl.NC[C@H](Cc1ccc(C(F)(F)F)cc1)NC(=O)c1cc(Br)c(-c2ccnc3[nH]ccc23)s1` [GSK1487252] the value was 25%; for `O=C(NCCCN1CCOC1=O)c1cnc(NCc2cc(Cl)ccc2Cl)nc1NC1CCCC1`, 16%.
In the case of `C=CC(=O)Nc1cc2c(Nc3ccc(F)c(Cl)c3)ncnc2cc1OCCCN1CCOCC1` [GW781483], the “%Inh” value stood at 0%.
On the same count and under the same terms, for `NC(=O)c1cc(-c2ccccc2)cc2c(C3CCNCC3)c[nH]c12` [GSK301362] the value was 0%.
In the case of `C[C@@H]1CCN(C(=O)CC#N)C[C@@H]1N(C)c1ncnc2[nH]ccc12`, the “%Inh” value was found to be 0%.
Take `Cc1occc1-c1nc(N)c(OC[C@@H](N)Cc2c[nH]c3ccccc23)cc1-c1cc2c(C)n[nH]c2cn1` [GSK1660450]: the “%Inh” value came to 11%.
The same measure, in the same setting: for `C[C@H]1Oc2cc(cnc2N)-c2c(nn(C)c2C#N)CN(C)C(=O)c2ccc(F)cc21` the value was 2%; for `CN(C)CC(O)COc1ccc(Nc2nccc(-c3cnn4nc(N5CCOCC5)ccc34)n2)cc1` (stereo not drawn) [GW767488], 30%; for `CCN(CC)CCCCNc1ncc2cc(-c3c(Cl)cccc3Cl)c(NC(=O)NC(C)(C)C)nc2n1`, 0%.
Still for that read-out and setting: for `Cl.Cl.NC[C@H](CC1CCCCC1)NC(=O)c1cc(Br)c(-c2ccnc3[nH]ccc23)s1` [GSK1581427] the value was 28%; for `CN(C)CCOc1ccc(-c2cc(-c3c[nH]nc3-c3ccccn3)ccn2)cc1` [GW835314], 90%.
`CNC(=O)c1ccccc1Sc1ccc2c(/C=C/c3ccccn3)n[nH]c2c1`: the “%Inh” value is listed as 10%.
The same measure, in the same setting: for `O=C(NCCNc1ccnc(NCc2ccc(F)cc2)n1)c1cc2ccccc2s1` [GSK1379944] the value was 57%; for `Cc1cc2cn[nH]c2cc1-c1cccc2c(N)c(C(N)=O)nnc12`, 12%; for `CC(C)N1C(=O)Cc2cc(Nc3ncc(C(F)(F)F)c(NCc4cccc(S(C)(=O)=O)c4)n3)ccc21`, 6%.
On the same count and under the same terms, for `Cl.Oc1cc(-c2nc(-c3ccccc3)[nH]c2-c2ccncc2)ccc1Cl` [SB-386023] the value was 5%; for `CC(C)Nc1cc(-c2ccc3c(N)n[nH]c3c2)nc(N)n1` [GSK2221681], 0%; for `Cc1ccc(-n2nc(C(C)(C)C)cc2NC(=O)Nc2ccc(OCCN3CCOCC3)c3ccccc23)cc1` [GW839464], 12%.
In the case of `C[C@@H](Oc1cc(-c2cnn(C3CCNCC3)c2)cnc1N)c1c(Cl)ccc(F)c1Cl`, the “%Inh” value was found to be 0%.
Same read-out and setting: for `Cc1n[nH]c2ccc(-c3cc(OC[C@@H](N)Cc4ccccc4)cnc3-c3ccoc3)cc12.O=C(O)C(F)(F)F.O=C(O)C(F)(F)F` [GSK507358] the value was 3%.
Still for that read-out and setting: for `CCN(CC)CCOc1ccc(Nc2ncc3cc(-c4c(Cl)cccc4Cl)c(=O)n(C)c3n2)cc1` [SB-601273] the value was 41%.
On the same count and under the same terms, for `Cl.Cl.Nc1nc(-c2ccc3c(N)n[nH]c3c2)cc(N2CCCC(NC(=O)c3ccccc3)C2)n1` (stereo not drawn) [GSK2286775] the value was 17%.
As to `Cc1cc(C(=O)Nc2ccc(Oc3ccc4nc(NC(=O)C5CC5)cn4n3)cc2)nn1-c1ccccc1`, the “%Inh” value is given as 15%.
Same read-out and setting: for `Nc1nc(Nc2ccccc2)cc(-c2ccc3c(N)n[nH]c3c2)n1` [GSK2225749] the value was 0%.
